# Measured values: PubChem BioAssay (NCATS)
# “And” between values parts separate entries of the source, which are not always exact repeats. Equal entries are not always repeated. A number with no mark means an inactive call. Records with an inconclusive call do not appear. The source made the active and inactive calls. Unless noted, calls come from the whole dose curve; as a rule, active = well fitted curve in the direction sought with a large enough effect; inconclusive = small, poorly fitted or top-dose-only effect, or another doubt; inactive = no such curve, though single readings can be large; an effect the other way counts as inactive or inconclusive.
# Legend:
# [1] = Drug repurposing screens with cells derived from glioblastoma tumor samples (AID 1345199); conditions: GBM patient neurospheres viability, ATP luminescence, 48 h; note: nearly all actives have a fitted effect of over 40% in size; note: potency is the fitted concentration of half-maximal effect; for activity, negative = cell killing: % is set by controls: 0 for no effect and ±100 for the full control effect
# Summary of the method: (§1)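 Four patient lines of CD133+ GBM neurospheres were screened at several concentrations; hits were retested in those lines plus three slower-growing GBM lines, using 48-hour treatment and ATP-based viability.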
# astro = control astrocytes; assay: as above; conditions: viability, ATP luminescence, 48 h; series mostly up to 45.9 µM
# Summary of the method: as §1
# [2] = qHTS assay to identify inhibitors of the type 1 interferon - major histocompatibility complex class I in skeletal muscle: Counter screen cell viability and HiBit confirmation (AID 1347412); conditions: iHSKM muscle cells + IFN-b, HiBiT or CellTiter-Glo, 24 h; for activity change, negative = inhibition: at 45.9 µM (top of the series); note: potency is the fitted concentration of half-maximal effect; for activity change, negative = inhibition: % is set by controls: 0 for no effect and ±100 for the full control effect; for all read-outs here: nearly all actives have a fitted effect of over 60% in size
# Summary of the method: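 Human myoblast knock-in line, 4.0 ng/ml IFN-beta stimulation, 24 h compound treatment. Endpoints: HiBiT lytic luminescence (HLA-B level) and CellTiter Glo (ATP). Dosing 12 concentrations, 3-fold steps, 46 uM highest final.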
# [3] = target: Nuclear receptor subfamily 1 group I member 2 (Rattus norvegicus) (UniProt Q9R1A7); assay: qHTS assay for small molecule activators of the rat pregnane X receptor (rPXR) signaling pathway (AID 651751; call rule not given here; note: 0% is about no effect); conditions: rPXR reporter cells, luciferase (One-Glo), 24 h
# Sequence of Nuclear receptor subfamily 1 group I member 2 (Rattus norvegicus) (Q9R1A7 whole entry, looked up): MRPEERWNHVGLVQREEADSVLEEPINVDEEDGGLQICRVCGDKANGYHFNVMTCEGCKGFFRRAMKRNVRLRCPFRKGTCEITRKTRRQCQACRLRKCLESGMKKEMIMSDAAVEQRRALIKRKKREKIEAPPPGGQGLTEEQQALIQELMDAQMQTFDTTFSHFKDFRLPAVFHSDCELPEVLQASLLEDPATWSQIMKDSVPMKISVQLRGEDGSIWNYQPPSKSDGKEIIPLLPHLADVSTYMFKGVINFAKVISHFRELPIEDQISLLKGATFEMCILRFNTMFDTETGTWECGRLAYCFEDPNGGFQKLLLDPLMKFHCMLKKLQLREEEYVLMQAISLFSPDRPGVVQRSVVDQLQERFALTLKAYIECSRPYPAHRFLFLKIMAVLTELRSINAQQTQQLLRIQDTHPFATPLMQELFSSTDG
# [4] = qHTS assay for small molecule activators of the human pregnane X receptor (PXR) signaling pathway (AID 720659; call rule not given here; note: 0% is about no effect); conditions: DPX-2 HepG2 CYP3A4-luciferase, 24 h; series mostly up to 92.3 µM
# [5] = at 45.9 µM (top of the series), tumour line B
# [6] = at 45.9 µM (top of the series), tumour line D
# [7] = at 46.1 µM (top of the series), tumour line C
smiles,measurement,setting,value
N[C@@H](C(=O)N[C@H]1C(=O)N2C(C(=O)O)=C(Cl)CC[C@H]12)c1ccccc1,"activity, negative = cell killing",[1]; [5],3.07%
same,"activity, negative = cell killing",[1]; [6],-6.14%
same,"activity, negative = cell killing",[1]; [7],-12.4%
same,Potency,astro,inactive
O=C(O)c1cccc(/C=C2/C[C@@H]3[C@@H](/C=C/[C@@H](O)C4CCCCC4)[C@H](O)C[C@@H]3O2)c1,"activity, negative = cell killing",[1]; [5],-4.9%
same,"activity, negative = cell killing",[1]; [6],-11.8%
same,"activity, negative = cell killing",[1]; [7],-8.79%
same,Potency,astro,inactive
NC(=O)c1ccccc1Nc1ccnc(Nc2cccc(O)c2)n1,Potency,[2]; HiBiT,4.97 µM (active)
COc1ccc(CNc2nc(N(CCO)CCO)nc3c2ncn3C(C)C)cc1,Potency,[2]; HiBiT,5.57 µM (active)
same,"activity change, negative = inhibition",[2]; Viability,13%
C[N+](C)(CCCCCC[N+](C)(C)C1c2ccccc2-c2ccccc21)C1c2ccccc2-c2ccccc21,Potency,astro,inactive
CO[C@H]1C[C@H](O[C@H]2[C@H](C)O[C@@H](O[C@@H]3/C(C)=C/C[C@@H]4C[C@@H](C[C@]5(C=C[C@H](C)[C@@H](C6CCCCC6)O5)O4)OC(=O)[C@@H]4C=C(C)[C@@H](O)[C@H]5OC/C(=C\C=C\[C@@H]3C)[C@]54O)C[C@@H]2OC)O[C@@H](C)[C@@H]1O,Potency,astro,17.8 µM (active)
COC(=O)C[C@](O)(CCCC(C)(C)O)C(=O)O[C@@H]1C(OC)=CC23CCCN2CCc2cc4c(cc2[C@H]13)OCO4 (stereo not given in full),Potency,astro,1.12 µM (active)
CCC(c1ccccc1)c1noc(CCN(CC)CC)n1 (stereo not given),"activity, negative = cell killing",[1]; [5],-14.3%
same,"activity, negative = cell killing",[1]; [6],-10.2%
same,"activity, negative = cell killing",[1]; [7],-2.54%
same,Potency,astro,inactive
CCCOc1ccc2nc(NC(=O)OC)sc2c1,"activity, negative = cell killing",[1]; [7],-26.8%
same,Potency,[1]; tumour line A,8.91 µM (active)
same,Potency,[1]; tumour line D,10 µM (active)
same,Potency,astro,6.31 µM (active)
CNC[C@@H]1CC[C@@H](N)[C@@H](O[C@H]2[C@H](O)[C@@H](O[C@H]3OC[C@](C)(O)[C@H](NC)[C@H]3O)[C@H](N)C[C@@H]2N)O1,"activity, negative = cell killing",[1]; [5],-14.4%
same,"activity, negative = cell killing",[1]; [6],-20.8%
same,"activity, negative = cell killing",[1]; [7],16.1%
same,Potency,astro,inactive
COc1cc([C@@H]2c3cc4c(cc3C(O[C@@H]3O[C@@H]5COC(c6cccs6)O[C@H]5[C@H](O)[C@H]3O)C3COC(=O)[C@@H]32)OCO4)cc(OC)c1O (stereo not given in full),Potency,astro,12.6 µM (active)
NCCCNCCCCNC(=O)C(O)NC(=O)CCCCCCN=C(N)N (stereo not given),"activity, negative = cell killing",[1]; [5],-10.7%
same,"activity, negative = cell killing",[1]; [7],-21.3%
same,Potency,astro,inactive
Cc1ccc(/C(=C\CN2CCCC2)c2cccc(/C=C/C(=O)O)n2)cc1,"activity, negative = cell killing",[1]; [7],-12.4%
same,Potency,[1]; tumour line A,35.5 µM (active)
same,Potency,astro,22.4 µM (active)
NC(=O)c1cnc(N[C@@H]2CCCC[C@@H]2N)nc1Nc1cccc(-n2nccn2)c1,"activity change, negative = inhibition",[2]; Viability,-17.1%
NCCC(=O)[N-][C@@H](Cc1cnc[nH]1)C(=O)O.[Zn],"activity, negative = cell killing",[1]; [5],-11.4%
same,"activity, negative = cell killing",[1]; [6],-14.7%
same,"activity, negative = cell killing",[1]; [7],0.418%
same,Potency,astro,inactive
CCN(CC)c1ccc(C(=C2C=CC(=[N+](CC)CC)C=C2)c2ccccc2)cc1,Potency,astro,2 µM (active)
CC(CC(c1ccccc1)c1ccccc1)NC(C)(C)C (stereo not given),Potency,astro,inactive
Cc1ccc(C(=O)Nc2ccc(CN3CCN(C)CC3)c(C(F)(F)F)c2)cc1C#Cc1cnc2[nH]ncc2c1,Potency,[2]; HiBiT,0.394 µM (active)
CC#CCC(C)[C@H](O)/C=C/[C@@H]1[C@H]2c3cccc(CCCC(=O)O)c3O[C@H]2C[C@H]1O (stereo not given in full),"activity, negative = cell killing",[1]; [5],-5.83%
same,"activity, negative = cell killing",[1]; [6],2.53%
same,"activity, negative = cell killing",[1]; [7],-26.2%
same,Potency,astro,inactive
COc1cccc(OCCCN)c1-c1cc(Nc2cnc(C#N)cn2)n[nH]1,Potency,[2]; HiBiT,15.7 µM (active)
same,Potency,[2]; Viability,17.6 µM (active)
COC(=O)Nc1cc(Nc2cc(NC3CC3)c3ncc(C#N)n3n2)c(Cl)c(N2CCN(C)CC2)c1,Potency,[2]; HiBiT,7.01 µM (active)
same,Potency,[2]; Viability,17.6 µM (active)
COCCNCc1ccc(-c2cc3nccc(Oc4ccc(NC(=O)C5(C(=O)Nc6ccc(F)cc6)CC5)cc4F)c3s2)nc1,Potency,[2]; Viability,31.3 µM (active)
CCCCCCCC/C=C\CCCCCCCC(=O)OC[C@@H](O)[C@H]1OC[C@H](O)[C@H]1O,"activity, negative = cell killing",[1]; [5],-4.65%
same,"activity, negative = cell killing",[1]; [6],1.42%
same,Potency,astro,inactive
same,max response,[3],1.88%
same,outcome,[4],inactive
Cc1c(O)cc2c(c1C)O[C@](C)(CCC[C@H](C)CCC[C@H](C)CCCC(C)C)CC2,Potency,astro,inactive
CCOC(=O)COc1ccc2c(=O)cc(-c3ccccc3)oc2c1,"activity, negative = cell killing",[1]; [6],-18.4%
same,"activity, negative = cell killing",[1]; [7],-1.42% and -17.4%
same,Potency,astro,inactive
c1ccc2c(CCC3CCNCC3)c[nH]c2c1,Potency,astro,inactive
